Screens deposited in PubChem BioAssay by several laboratories.
MCL1 BIM primary = MCL1-BIM-BH3 interaction inhibition (human); Q07820; GST-MCL1 / FITC-Bim-BH3 fluorescence polarization; inhibition, % at 10.9 µM; 320,000 tested, 0.68% active;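 active = inhibition above the mean inhibition of all tested compounds plus 3 SD, set per campaign, cut at about 40% in these data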;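 also: 0% = DMSO wells and 100% = unlabeled Bim-BH3 peptide control; higher means more loss of mP so more displacement of Bim peptide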
GLD-1 TGE inh = GLD-1-TGE RNA interaction inhibition (C. elegans). 320,000 tested, 0.44% active. inhibition, % at 5.96 µM. purified GLD-1 + fluorescein TGE RNA, fluorescence polarization. AID 2280. Q17339;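 active = percent inhibition above a per-plate cutoff, the plate mean of test compounds plus 3 SD, cut at about 30% in these data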;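 also: 0% = DMSO wells with GLD-1 and probe and 100% = wells lacking GLD-1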
BCLXL inh = Bcl-xL (human) inhibition; inhibition, % at 10.9 µM; 320,000 tested, 0.7% active; GST-Bcl-xL / FITC-Bim BH3 peptide fluorescence polarization;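 active = inhibition above the mean of all tested compounds plus 3 SD, cutoff set per campaign, cut at about 30% in these data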;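 also: 0% = DMSO wells and 100% = unlabeled Bim-BH3 peptide competitor; inhibitors lower millipolarization by displacing the labeled peptide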
MEX-5 binding = C. elegans MEX-5 TCR-2 RNA binding activity; Q9XUB2; MEX-5/FITC-TCR2 RNA binding, fluorescence polarization; stronger effect = lower value; activity score (negative = inhibition of binding), % at 10 µM; 300,000 tested, 0.38% active; AID 1832;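 active = inhibition past about -25% in most replicates, and total fluorescence under double the plate's negative control median, limit read from the data; inconclusive = replicates evenly split on the limit, or fluorescence at least double controls; inactive = too little inhibition in most replicates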;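 also: 0% = DMSO and -100% = 5 µM competing unlabeled TCR2 RNA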
LANA-H2A inh = blocks KSHV LANA binding to histone H2A/H2B; Q9QR71; cell-free LANA-H2A/H2B peptide, fluorescence polarization; inhibition, % (no concentration beside the values); 320,000 tested, 0.6% active; AID 2629; in the data active = inhibition mostly above about 10%, no sharp cut-off; inactive = mostly below about 6.7%
CR mimetic SO = yeast age-related superoxide inhibition as caloric restriction mimetic; S. cerevisiae aged cells, superoxide DHE fluorescence; stronger effect = lower value; superoxide response (% of plate mean), % at 10 µM; 330,000 tested, 0.18% active; AID 2690;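 active = superoxide response under a set limit, about three screen SD below normal, cut at about 65% in these data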;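 also: yeast aged for seven days with compound at 30 °C before DHE staining; 100% = average MFI of all compound-treated wells on the plate with controls excluded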
BCLXL inh confirm = counter-screen for MCL1 inhibitors: confirmation of human Bcl-xL inhibitors; GST-Bcl-xL / FITC-Bim BH3 peptide FP binding; inhibition, % at 10.9 µM; 1,700 tested, 54% active; AID 2166; shares compounds with MCL1 BIM primary;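 active = inhibition above a cutoff equal to the mean inhibition of all tested compounds plus 3 SD, cut at about 30% in these data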;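 also: 0% = DMSO wells and 100% = unlabeled Bim BH3 control peptide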
MCL1 BIM confirm = MCL1-BIM-BH3 interaction inhibition, confirmation. inhibition, % at 10.9 µM. shares compounds with MCL1 BIM primary. GST-MCL1 / FITC-Bim-BH3 fluorescence polarization. 1,700 tested, 61% active;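 active = inhibition above the average of all tested compounds plus 3 SD, cut at about 40% in these data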;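 also: 0% = DMSO wells and 100% = unlabeled Bim-BH3 control peptide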
An asterisk follows results filed as active; ? = inconclusive; nt = not tested or not shown; + = active, no number. Most compounds without a hit are left out; they make up all but 1.9% or so of the library.

SMILES	MCL1 BIM primary	GLD-1 TGE inh	BCLXL inh	MEX-5 binding	LANA-H2A inh	CR mimetic SO	BCLXL inh confirm	MCL1 BIM confirm
N#Cc1c(N)nc2c3c(sc(=N)c2c1N)NC(=O)CC3c1c(F)cccc1Cl (stereo unspecified)	18	5	18	-1	-6	98	nt	nt
C[C@H](CO)N1C[C@H](C)[C@H](CN(C)Cc2ccncc2)Oc2ccc(NC(=O)Nc3ccc(C(F)(F)F)cc3)cc2CC1=O	nt	3	nt	nt	-1	84	nt	nt
COc1ccc(/C=C/C(=O)NC(=S)Nc2cc([N+](=O)[O-])ccc2O)cc1OC	41*	0	7	0	7	97	15	28
CC(=O)C1=NOC2C(=O)N(c3ccc(Cl)cc3)C(=O)C12 (stereo unspecified)	0	-4	1	2	-1	103	nt	nt
COc1cccc(CC(=O)OCC(=O)N(C)CC(=O)Nc2ccccc2Cl)c1	-9	4	-5	nt	nt	85	nt	nt
CC(=O)c1c(C)[nH]c(C(=O)Nc2cccc3ccccc23)c1C	-12	1	-3	1	3	108	nt	nt
COC1=CC(=O)C(O)=C(CCCCCCC/C=C/CCCCCCCC2=C(O)C(=O)C=C(OC)C2=O)C1=O	107*	4	45*	1	7	91	32*	81*
O=C(CCN=C1NS(=O)(=O)c2ccccc21)Nc1ccc(Cl)cc1F	0	-4	5	nt	0	105	nt	nt
CC(C)=CCOc1ccc([C@@H]2COc3c(ccc4c3C=CC(C)(C)O4)C2)c(O)c1	3	11	-2	-1	5	94	nt	nt
COc1cc(C2c3sc(=O)[nH]c3SC3C(=O)N(c4ccc(Br)cc4)C(=O)C32)ccc1O (stereo unspecified)	14	12	16	-1	1	107	nt	nt
Cc1ccc(N=Nc2[nH]c3ccccc3c2O)cc1	109*	67*	101*	-61*	2	95	83*	81*
Cc1ccc[n+](-c2[nH]c(=O)sc2/C=N/NC(=O)c2ccccc2[O-])c1	75*	31*	44*	-27*	13	97	39*	56*
COc1ccc(/C=C/c2nc3ccccc3n2Cc2ccc(OC)c(OC)c2)cc1	20	0	11	-1	-4	87	nt	nt
CCCCC1=CC2=C(c3ccco3)C(=O)C(C)(OC(=O)c3ccc(OC)cc3)C(=O)C2=CN1CCCOC(C)C (stereo unspecified)	65*	51*	63*	0	-2	95	72*	91*
CCCn1c(CN2CCN(C(=O)OCC)CC2)nc2cc([N+](=O)[O-])ccc21	-2	4	3	1	0	106	nt	nt
N#Cc1c(-c2ccc(Cl)cc2)cc(-c2cccs2)nc1SCC(=O)O	73*	3	50*	2	0	98	37*	53*
O=c1c2c(ncn2C2CCCC2)n(Cc2ccccc2)c(=O)n1CCOc1ccc(Br)cc1	53*	-3	-2	3	-7	93	17	18
CCN1C(=O)/C(=C2/Sc3ccccc3N2CC)SC1=S	6	6	-1	-18	-8	96	nt	nt
Cc1ccc2[nH]c3c(c2c1)CN(C(=O)CN1CCN(c2ccccn2)CC1)CC3	58*	38*	66*	-10	7	101	13	15
Cc1ccc(C)c(S(=O)(=O)Nc2ccc3oc(C)c(C(=O)O)c3c2)c1	42*	1	12	1	-5	116	21	60*
Brc1ccc(C2=Nc3cccc4cccc(c34)N2)o1	41*	0	20	-1	-10	99	8	14
COc1ccc(OC)c(N2C(=O)[C@@H]3C(c4ccccc4Cl)=NO[C@@H]3C2=O)c1	53*	3	12	-4	2	98	16	38
CC1CN(C(=O)CCC(=O)NCc2ccc(Cl)cc2)c2ccccc2O1 (stereo unspecified)	1	1	2	2	0	123	nt	nt
COc1cc(-c2nc3ccc(C)cn3c2NCc2ccccc2)ccc1-c1cccc(Cl)c1	nt	5	nt	nt	0	96	nt	nt
CSc1ncccc1C(=O)NCc1nnc2ccccn12	nt	-7	nt	nt	1	78	nt	nt
SMILES	MCL1 BIM primary	GLD-1 TGE inh	BCLXL inh	MEX-5 binding	LANA-H2A inh	CR mimetic SO	BCLXL inh confirm	MCL1 BIM confirm
CCCS(=O)(=O)c1c(S(=O)(=O)CCC)c2c(N)cccn2c1C(=O)c1ccccc1	-5	18	8	-3	-11	115	nt	nt
COc1ccc2c(c1)c1nc3ccccc3nc1n2Cc1ccc(OC)c(OC)c1	55*	52*	50*	-26*	5	113	60*	62*
Cc1cccc(-n2cc(-c3ccccc3)c3c(NN4CCOCC4)ncnc32)c1	1	-1	1	0	1	105	nt	nt
COCCC(=O)N1CCC(Oc2ccc(C(=O)N3CCCC(OC)C3)cc2)CC1 (stereo unspecified)	3	4	1	1	nt	95	nt	nt
Cc1cccc(Nc2ncnc3nc[nH]c23)c1	3	3	6	15	6	99	nt	nt
O=C(O)c1cccc2c1C(=O)c1ccc(N3CCCC3)cc1S2(=O)=O	131*	80*	112*	nt	-8	92	104*	122*
Nc1cc2c(cc1[N+](=O)[O-])OCO2	44*	-1	10	-2	2	110	41*	78*
Cc1cc2n(n1)C(c1cn(-c3ccccc3)nc1C)Nc1ccccc1-2 (stereo unspecified)	-3	5	3	-2	3	102	nt	nt
O=C(COc1ccc2c(-c3ccccc3)cc(=O)oc2c1)NC1CCS(=O)(=O)C1 (stereo unspecified)	-2	-4	6	nt	-5	78	nt	nt
COc1cc(C)c(CN2CCN(S(=O)(=O)c3ccc(Cl)s3)CC2)cc1OC	1	2	1	nt	-1	106	nt	nt
COc1ccc(NS(=O)(=O)c2ccc(O)c(NS(=O)(=O)c3ccc(NC(C)=O)cc3)c2)cc1	nt	-3	nt	nt	3	106	nt	nt
O=C(CCCN1C(=O)/C(=C/c2ccccc2OC(F)F)SC1=S)Nc1cccnc1	nt	11	nt	nt	-3	98	nt	nt
CCOc1ccc(NC(=O)COC(=O)c2ccc3c(c2)OCCO3)cc1	-1	2	1	nt	0	100	nt	nt
CC(C)[C@H](NC(=O)NCCC1=CCCCC1)C(=O)O	5	-5	3	0	-3	128	nt	nt
COC(=O)c1cc(S(=O)(=O)NCC2CCN(CCc3cccs3)CC2)c[nH]1	0	-3	8	1	4	97	nt	nt
